From PubChem BioAssay
Kir21 block: inhibitors of mouse Kir2.1 inward-rectifier potassium channel; AID 1672, 2009; Inward rectifier potassium channel 2 (Mus musculus), P35561; B-score at 10 µM; actives 0.85% (n = 310,000); HEK293-Kir2.1, FluxOR thallium flux fluorescence; hits give low values;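 active = fluorescence ratio B-score at or below minus 3 SD of library scores, with starting-brightness B-score within 2 SD, cut at about -4.2 in these data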;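 note: channel flux triggered by added potassium and thallium sulfate stimulus; B-score of peak minus minimum fluorescence over baseline after thallium stimulus; more negative B-score means stronger Kir2.1 block with less thallium influx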
Target sequence (P35561 whole entry, looked up): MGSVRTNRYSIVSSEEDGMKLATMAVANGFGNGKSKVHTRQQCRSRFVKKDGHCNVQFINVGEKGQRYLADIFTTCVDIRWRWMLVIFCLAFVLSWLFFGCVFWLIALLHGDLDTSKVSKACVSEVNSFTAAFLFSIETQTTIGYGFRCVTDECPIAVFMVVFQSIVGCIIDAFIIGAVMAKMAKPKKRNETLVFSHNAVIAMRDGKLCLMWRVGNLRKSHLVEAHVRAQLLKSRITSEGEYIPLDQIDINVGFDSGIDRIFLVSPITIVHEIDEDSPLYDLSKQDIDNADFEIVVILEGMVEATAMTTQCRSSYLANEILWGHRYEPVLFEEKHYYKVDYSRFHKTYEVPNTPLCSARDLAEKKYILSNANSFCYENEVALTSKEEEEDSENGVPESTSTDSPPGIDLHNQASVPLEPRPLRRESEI
KCNK9 inh: KCNK9 potassium channel inhibitors, primary screen, HEK293 cells, thallium flux; Potassium channel subfamily K member 9 (Homo sapiens), Q9NPC2; FluxOR thallium flux fluorescence; hits give low values; B-score at 10 µM; actives 1.2% (n = 310,000); AID 488922, 2010;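 active = ratio B-score over 3 SD below the library mean, with starting fluorescence within 5 SD of its mean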;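 note: negative B-score means less thallium flux so channel inhibition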
ANO1 block: TMEM16A chloride channel inhibitors, primary screen, cell-based, HTS; actives 1.2% (n = 310,000); normalized B-score (activity score, 25-100; higher = stronger inhibition) at 10 µM; AID 588511, 2011; HEK293 TMEM16A/YFP iodide influx fluorescence, ionomycin;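 active = ratio plate-corrected score three or more library SD toward inhibition, starting fluorescence score within five deviations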;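 note: score derived from kinetic fluorescence span divided by baseline fluorescence per well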
KCNK3 block: human KCNK3 channel inhibitors, primary screen, CHO cells, FluxOR thallium flux, B-score; Potassium channel subfamily K member 3 (Homo sapiens), O14649; FluxOR fluorescence; hits give low values; B-score at 10 µM; actives 0.84% (n = 340,000); AID 602410, 2012;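 active = B-score under library mean minus 4 SD, starting fluorescence ratio at most library mean plus 5 SD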;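 note: more negative B-score means stronger inhibition of thallium flux through KCNK3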
TMEM16A act: TMEM16A chloride channel activators or potentiators, primary screen, cell-based, HTS; HEK293 TMEM16A/YFP-H148Q/I152L, iodide quench fluorescence; hits give low values; B-score at 10 µM; actives 0.3% (n = 340,000); AID 623877, 2012;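 active = fluorescence-ratio B-score plate-corrected deviation score at least 3 library SD below zero, with starting fluorescence score within 5 deviations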;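 note: channel opened by trigger with iodide after compound preincubation; score built on the fluorescence ratio of max minus min over baseline; more negative score means more quench and so TMEM16A activation or potentiation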
TMEM16A reconf: TMEM16A chloride channel inhibitors, confirmation, cell-based, re-confirmation; inhibition, % at 10 µM; shares compounds with ANO1 block; HEK293 TMEM16A/YFP-H148Q, iodide quench fluorescence; ionomycin added to raise cell calcium; actives 39% (n = 2,300); AID 652189, 2013;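 active = mean duplicate percent inhibition, scaled so buffer wells are 0 and the reference blocker 100, over three buffer SD above buffer mean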
HEK293 Ca mobil: calcium mobilization in TMEM16A/YFP HEK293 cells, confirmation, counter-screen for TMEM16A inhibitor project | actives 2% (n = 2,300) | shares compounds with ANO1 block | Fluo4 calcium mobilization | calcium response (% of ionomycin), % at 10 µM;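 active = duplicate-averaged calcium signal over 20% of the ionomycin maximum, relative to buffer baseline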;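 note: each well's signal is peak minus trough fluorescence divided by its pre-addition baseline; 0% = buffer wells and 100% = ionomycin wells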
Parental YFP cnt: iodide YFP quench changes in parental YFP-HEK293, counter-screen for TMEM16A inhibitor project, cell-based. shares compounds with ANO1 block. ionomycin. YFP ratio F(max-min)/F0 at 10 µM. 2,300 tested, under 10 active;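 active = yellow fluorescent protein signal ratio exceeding the buffer control mean by over 5 SD of those controls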;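 note: ratio is mean of duplicate wells from kinetic YFP trace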
ClC-1 rat inh: ClC-1 chloride channel inhibition, selectivity assay for TMEM16A inhibitor project, cell-based, voltage-dependent ClC-1; shares compounds with ANO1 block; CHO ClC-1-YFP, iodide influx fluorescence quench; iodide control reads 0, buffer control 100; ratio percent, % at 10 µM; 2,300 tested, under 10 active; AID 652236, 2013;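 active = duplicate-mean ratio percent above the mean of iodide-only control wells, which defines zero, plus 5 of their SD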;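 note: higher percent means stronger block of ClC-1 iodide influx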
* hit, by the source's call; i = inactive; x = not tested or not shown. An excerpt weighted towards active compounds, which were near 3.5% of everything screened.

SMILES | Kir21 block | KCNK9 inh | ANO1 block | KCNK3 block | TMEM16A act | TMEM16A reconf | HEK293 Ca mobil | Parental YFP cnt | ClC-1 rat inh
CC1=C(C(=O)OCc2ccccc2)C(c2ccc(-c3ccccc3)cc2)NC(=O)N1CCCCCC(=O)O (stereo not drawn) | x | x | 100* | i | i | 31%* | i | -1.1 | -59
CCCCC1(C)OC(=O)C(=Cc2c[nH]c3ccccc23)C(=O)O1 (stereo not drawn) | 0.12 | i | i | i | i | x | x | x | x
O=C(COc1ccc(-c2nnco2)cc1)NCc1ccccc1Cl | 0.45 | i | i | i | i | x | x | x | x
O=C(CCCSc1nc2ccccc2[nH]1)N1CCN(c2ccc([N+](=O)[O-])cc2)CC1 | 0.14 | i | 25* | i | i | 20%* | i | -0.98 | -11
Cc1cc(C(=O)OCC(=O)Nc2ccc(F)cc2F)c(C)o1 | -0.75 | i | 100* | i | i | i | i | -0.87 | -16
O=C(O)CCCN1C(=O)/C(=C\c2ccccc2OCc2ccccc2)SC1=S | -0.12 | i | 25* | i | i | i | i | -1.2 | -34
CN(C)c1ccc(C(=O)C(=O)c2ccccc2)cc1 | -2 | i | i | i | i | x | x | x | x
COC(=O)c1ccc(CNC(=O)COC(=O)CC23CC4CC(CC(Br)(C4)C2)C3)cc1 | -0.3 | i | 25* | i | i | i | i | -0.92 | -12
CCN(CC)S(=O)(=O)c1ccc(Cl)c(NC(=O)COC(=O)c2ccc(O)cc2)c1 | 0.81 | i | 25* | i | i | 45%* | i | -0.91 | -8
CCN(/C=N/c1sc2c(c1C#N)CCCCC2)CC | 0.07 | i | 100* | i | i | i | i | -1.3 | -9
Cc1ccc(/C=C(\C#N)C(=O)N2CCCC2)c(C)c1 | 0.55 | i | i | i | i | x | x | x | x
Cc1ccccc1NC(=O)C1CCCN1S(=O)(=O)c1ccc2c(c1)n(C)c(=O)c(=O)n2C (stereo not drawn) | 0.8 | i | 25* | i | i | i | i | -1.1 | 5
CCOC(=O)N1CCN(C(=O)C2CCCN(Cc3nc(-c4ccc(Cl)cc4)oc3C)C2)CC1 (stereo not drawn) | -0.43 | i | 25* | i | i | i | i | -0.98 | -8
CC(=O)c1ccc(NC(=S)NC(C)CCc2ccccc2)cc1 (stereo not drawn) | -0.12 | i | 25* | i | i | i | i | -1.1 | -1
O=C(CC(Cc1ccccc1)c1ccco1)NC1CCCCC1 (stereo not drawn) | -2.7 | i | i | i | i | i | i | -1.2 | 0
COc1ccc([N+](=O)[O-])cc1NCc1ccccc1C | -0.7 | i | 100* | i | i | i | i | -1.2 | -9
CC(=O)c1cn(CC(=O)Nc2ccc(C)cc2C)c2ccccc12 | -1.1 | i | 25* | i | i | 20%* | i | -1 | -9
Cc1nc(-c2ccc(S(=O)(=O)Nc3ccc(Br)cc3Cl)s2)cs1 | -2.8 | i | 100* | i | i | 34%* | i | -1.1 | -20
CC1CN(C(=O)CCC(=O)N2CCN(c3cccc(C(F)(F)F)c3)CC2)c2ccccc2O1 (stereo not drawn) | -2.3 | i | 25* | i | i | 20%* | i | -0.95 | -4
CC(Cn1cncn1)C(=O)N1CCN(S(=O)(=O)c2ccc(Cl)cc2)CC1 (stereo not drawn) | -0.69 | i | i | i | i | x | x | x | x
CN(C(=O)OC(C)(C)C)c1ccc(-c2nc3ccccc3s2)cc1 | -0.62 | i | 25* | i | i | 24%* | i | -1.4 | -8
COc1ccc(CC(=O)N2CCN(c3ccccc3OC)CC2)cc1OC | -1.5 | i | i | i | i | x | x | x | x
CCSc1nnc(NC(=O)CN2C(=O)NC3(CCCC3)C2=O)s1 | x | x | x | i | i | x | x | x | x
CN(CC(CC(=O)Nc1nncs1)c1ccccc1)S(=O)(=O)c1ccc(Br)cc1 (stereo not drawn) | -2.8 | i | 100* | i | i | i | i | -0.96 | -12
Cc1cc(C)cc(C(=O)OCC(=O)Nc2ncccn2)c1 | x | x | x | i | i | x | x | x | x
SMILES | Kir21 block | KCNK9 inh | ANO1 block | KCNK3 block | TMEM16A act | TMEM16A reconf | HEK293 Ca mobil | Parental YFP cnt | ClC-1 rat inh
CCN1/C(=C/C=C/C=C/C=C/c2sc3ccccc3[n+]2CC)Sc2ccccc21 | 0.83 | i | i | i | i | 45%* | i | -0.88 | -18
Cn1nc(C(F)(F)F)c(/C=N/OC(=O)c2ccccc2)c1Sc1ccc(Cl)cc1 | 0.72 | i | 25* | i | i | i | i | -1.1 | -8
O=C(Nc1ccc(C(F)(F)F)cc1)C1=NN(C2CCS(=O)(=O)C2)C(=O)CC1 (stereo not drawn) | x | x | x | i | i | x | x | x | x
CC(C)(C)OC(=O)N1CCN(C(=O)c2[nH]cnc2C(=O)Nc2nccs2)CC1 | x | x | x | i | i | x | x | x | x
O=C1OC(c2ccc(O)cc2)(c2ccccc2O)c2ccccc21 (stereo not drawn) | x | x | x | i | i | x | x | x | x
CCN(CC)S(=O)(=O)c1cc(NS(=O)(=O)c2cccc(Cl)c2)ccc1C | -1.3 | i | 25* | i | i | 28%* | i | -1 | -10
O=C(O)c1ccc(Cl)c(NCc2cccs2)c1 | -0.94 | i | i | i | i | x | x | x | x
COc1ccccc1-c1cc(C(=O)N2CCN(c3ccccc3)CC2)no1 | -0.04 | i | i | i | i | x | x | x | x
O=C(CSc1nc2ccccc2o1)Nc1nc(-c2ccccc2)cs1 | 0.43 | i | 100* | i | i | 48%* | i | -0.84 | -12
Cc1oc2cc([N+](=O)[O-])c(O)c([N+](=O)[O-])c2c1C(=O)c1ccc(Cl)cc1 | 4.2 | i | 25* | i | i | 32%* | i | -0.88 | -16
